This passage reports composite z-score and z-score results from PubChem BioAssay.

A short description of test [1]: anti-His antibody binders, primary screen, artefact control for SMM control protein annotation, biochemical, small-molecule microarray, 635 nm fluorescence (AID 1128).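 Note: score merges feature fluorescence with signal-to-noise for each printed compound spot.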 The following applies: anti-His Alexa647 antibody binding, higher = more signal.
In test [2] the test system is Human papillomavirus type 1a E7 protein (residues 1-88). Briefly: HPV1a E7 small-molecule binders, primary screen, biochemical, small-molecule microarray, residues 1-88, 635 nm (AID 1129). The following applies: small-molecule microarray binding, fluorescence 635 nm; higher = more signal.
Test [3] concerns the target Focal adhesion kinase 1 (Homo sapiens) (UniProt Q05397). As to the kind of experiment: small-molecule microarray binders of FAK, primary screen, biochemical, 635/667 nm fluorescence, BSA, DTT (AID 1130).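 Note: composite of spot emission at 667 nm and signal to noise over triplicate slides.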 The settings on record: PTK2 binding, 635 nm fluorescence, higher = more signal.
Test [4] concerns Fibrinogen (Alexa647-labelled). Briefly: fibrinogen binders on compound microarrays, profiling panel, artefact control for SMM control-protein annotation, biochemical, small-molecule microarray, 635/667 nm fluorescence (AID 1131).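 Note: z-score merges 667 nm fluorescence with per-spot signal-to-noise over triplicate slides.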 The settings on record: fibrinogen-A647 binding fluorescence, higher = more signal.
The target of test [5] is Follistatin (Homo sapiens) (UniProt P19883). As to the kind of experiment: follistatin binders on small-molecule microarrays, primary screen, biochemical, small-molecule microarray, 635/667 nm fluorescence (AID 1132). The settings on record: FST binding, 635 nm fluorescence, higher = more signal.
Chain of Follistatin (Homo sapiens) (P19883 whole entry, looked up): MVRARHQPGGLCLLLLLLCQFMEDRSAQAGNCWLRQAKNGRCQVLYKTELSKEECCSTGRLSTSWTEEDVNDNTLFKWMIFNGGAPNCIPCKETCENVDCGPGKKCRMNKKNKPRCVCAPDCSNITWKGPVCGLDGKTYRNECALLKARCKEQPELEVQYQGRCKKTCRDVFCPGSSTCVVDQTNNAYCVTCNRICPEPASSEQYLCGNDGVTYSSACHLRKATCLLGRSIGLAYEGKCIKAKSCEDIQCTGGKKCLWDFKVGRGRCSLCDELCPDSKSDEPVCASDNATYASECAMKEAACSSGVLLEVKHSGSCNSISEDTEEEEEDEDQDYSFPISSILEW
The target of test [6] is Fibroblast growth factor 2 (Homo sapiens) (UniProt P09038). Briefly: FGF2 binders on small-molecule microarrays, primary screen, biochemical, small-molecule microarray, 635/667 nm fluorescence (AID 1133). The following applies: small-molecule microarray binding, FGF2, fluorescence 635/667; higher = more signal.
Chain of Fibroblast growth factor 2 (Homo sapiens) (P09038 whole entry, looked up): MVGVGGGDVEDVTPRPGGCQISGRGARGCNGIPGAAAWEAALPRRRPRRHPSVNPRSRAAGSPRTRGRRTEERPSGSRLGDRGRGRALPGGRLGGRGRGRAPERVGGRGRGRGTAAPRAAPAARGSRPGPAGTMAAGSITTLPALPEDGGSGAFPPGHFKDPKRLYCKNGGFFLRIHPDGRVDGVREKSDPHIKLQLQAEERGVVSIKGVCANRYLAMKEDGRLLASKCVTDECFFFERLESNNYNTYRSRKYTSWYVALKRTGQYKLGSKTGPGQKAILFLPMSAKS
A short description of test [7]: mitochondrial membrane potential change in A549 cells, profiling panel, cell-based, JC-1 fluorescence, basal, 24 h, 100 nL (AID 1138).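 Note: A549 lung adenocarcinoma cells under basal conditions with no added stimulus; test concentration not given here.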 The following applies: higher = more signal.
Test [8] deals with Lefty1. As to the kind of experiment: Lefty1 binders on small-molecule microarrays, primary screen, biochemical, small-molecule microarray, 635/667 nm fluorescence (AID 1139). The following applies: small-molecule microarray binding, fluorescence 635/667; higher = more signal.
Test [9] relates to wheat germ agglutinin (Triticum aestivum), Alexa647-labelled. As to the kind of experiment: wheat germ agglutinin binders on compound microarrays, profiling panel, artefact control for SMM control-protein annotation, biochemical, small-molecule microarray, 635/667 nm fluorescence (AID 1140).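 Note: score merges 667 nm feature emission with signal to noise over triplicate slides.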 The following applies: WGA-A647 binding, 635 nm fluorescence, higher = more signal.
The target of test [10] is Luciferin 4-monooxygenase (Photinus pyralis) (UniProt P08659). As to the kind of experiment: firefly luciferase enzyme inhibitors, primary screen, biochemical, luminescence, purified enzyme, 2006 set (AID 1141).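 Note: cell-free assay with purified firefly luciferase at 100 ng per well in PBS; test concentration not given here.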 The following applies: SteadyGlo luminescence, 30 min, higher = more signal, called active from +8 up or from −8 down.
Chain of Luciferin 4-monooxygenase (Photinus pyralis) (P08659 whole entry, looked up): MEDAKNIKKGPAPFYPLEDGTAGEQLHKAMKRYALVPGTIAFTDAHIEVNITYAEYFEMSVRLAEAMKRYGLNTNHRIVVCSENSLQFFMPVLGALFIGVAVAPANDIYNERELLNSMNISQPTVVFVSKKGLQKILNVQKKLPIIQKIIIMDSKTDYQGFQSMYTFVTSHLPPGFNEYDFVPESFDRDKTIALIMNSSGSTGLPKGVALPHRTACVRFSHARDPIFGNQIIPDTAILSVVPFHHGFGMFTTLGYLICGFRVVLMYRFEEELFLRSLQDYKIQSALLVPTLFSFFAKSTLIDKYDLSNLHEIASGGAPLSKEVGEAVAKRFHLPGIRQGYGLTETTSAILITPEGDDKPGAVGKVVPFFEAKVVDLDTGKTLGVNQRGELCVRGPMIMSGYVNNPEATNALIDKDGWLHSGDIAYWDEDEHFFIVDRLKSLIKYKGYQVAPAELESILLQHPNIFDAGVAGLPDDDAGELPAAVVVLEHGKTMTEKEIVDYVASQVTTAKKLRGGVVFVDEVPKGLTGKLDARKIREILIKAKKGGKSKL
Test [11] has as its system Wnt5a (protein binding on small-molecule microarray). Briefly: Wnt5a binders on small-molecule microarray, primary screen, biophysical, 635/667 nm fluorescence (AID 1142).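 Note: fluorescence read at 667 nm with signal to noise per printed feature.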 The following applies: 635 nm fluorescence, higher = more signal.
Test [12] in a line: cell viability in Huh7 cells, primary screen, cytotoxicity control for HCV replication inhibitor project, CellTiter-Glo luminescence, basal, 48 h (AID 1143).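 Note: Huh7 hepatoma cells carrying a hepatitis C replication reporter with no stimulus; test concentration not given here.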 The settings on record: Huh7 HCV replicon, higher = more signal, called active from +8 up or from −8 down. (ATP-based viability assays read luminescence as a measure of living cells.)
The nature of test [13]: P. aeruginosa biofilm formation inhibitors, primary screen, PAO1 strain, BacTiter-Glo luminescence, LB-PBS (AID 1144). The following applies: 12 h, higher = more signal.
Test [14] is described as follows: CREB reporter modulators without forskolin, primary screen, cell-based, PC12, CRE-LacZ reporter, unstimulated (AID 1145). The following applies: no forskolin, luminescence, 4.5 h, higher = more signal, called active from +8 up or from −8 down.
A short description of test [15]: CREB reporter modulators under forskolin, primary screen, cell-based, PC12, CRE-LacZ reporter, forskolin-stimulated (AID 1146).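 Note: PC12 cells with 6xCRE LacZ reporter stimulated by forskolin 10 µM; beta-galactosidase reporter signal reflecting CREB driven transcription.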 The following applies: luminescence, 4.5 h, higher = more signal, called active from +8 up or from −8 down.
Test [16] concerns the target Streptavidin (Streptomyces avidinii) (UniProt P22629). As to the kind of experiment: streptavidin binders on small-molecule microarray, primary screen, artefact control for SMM compound annotation, biophysical, 635/667 nm fluorescence (AID 1147).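 Note: signal reflects streptavidin binding to arrayed compounds as a control protein.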 The following applies: streptavidin binding, higher = more signal.
The nature of test [17]: small-molecule binders of probe aInhba, primary screen, biochemical, small-molecule microarray, 635/667 nm fluorescence (AID 1148).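 Note: score merges 667nm spot fluorescence with signal-to-noise for antibody binding to printed compounds.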 The following applies: higher = more signal.
Test [18] addresses Torsin-1A (Homo sapiens) (UniProt O14656). Briefly: torsin A binders from cell lysate, primary screen, small-molecule microarray, wild-type, 635/667 nm (AID 1149). The settings on record: COS7 hTOR1A-WT lysate, 635 nm fluorescence, higher = more signal.
Test [19] has the same target. As to the kind of experiment: small-molecule binders of mutant TOR1A in lysate, primary screen, cell lysate, small-molecule microarray, COS7 lysate, 635/667 nm fluorescence (AID 1150).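 Note: score pools 667 nm emission and signal to noise measuring lysate protein binding.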 The settings on record: COS7 hTOR1A mutant lysate, 635 nm fluorescence, higher = more signal.
Test [20] has as its system Sonic hedgehog protein (Shh). As to the kind of experiment: small-molecule binders of Shh protein, primary screen, biochemical, small-molecule microarray, 635/667 nm fluorescence (AID 1151).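 Note: Shh protein binding to compounds spotted on small-molecule microarray slides; score combines spot fluorescence intensity with signal-to-noise across triplicate slides.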 The settings on record: small-molecule microarray binding, 635 nm fluorescence; higher = more signal.

Active and inactive are the calls of the source. Unless noted, the rule behind the calls is not given here.

Chain of Streptavidin (Streptomyces avidinii) (P22629 whole entry, looked up): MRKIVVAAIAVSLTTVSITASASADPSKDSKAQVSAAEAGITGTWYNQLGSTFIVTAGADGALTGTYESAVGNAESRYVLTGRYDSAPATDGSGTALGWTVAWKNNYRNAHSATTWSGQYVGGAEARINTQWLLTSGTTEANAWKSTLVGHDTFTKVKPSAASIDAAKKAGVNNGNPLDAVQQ
Chain of Torsin-1A (Homo sapiens) (O14656 whole entry, looked up): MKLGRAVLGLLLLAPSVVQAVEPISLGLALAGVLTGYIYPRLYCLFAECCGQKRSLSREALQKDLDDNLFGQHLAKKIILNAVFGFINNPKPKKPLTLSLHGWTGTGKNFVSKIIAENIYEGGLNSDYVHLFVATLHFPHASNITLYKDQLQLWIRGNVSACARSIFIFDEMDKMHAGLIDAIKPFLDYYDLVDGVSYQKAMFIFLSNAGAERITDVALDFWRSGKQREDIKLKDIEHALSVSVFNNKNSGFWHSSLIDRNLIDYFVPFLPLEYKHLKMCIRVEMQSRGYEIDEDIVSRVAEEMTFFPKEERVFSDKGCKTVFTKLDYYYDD
Chain of Focal adhesion kinase 1 (Homo sapiens) (Q05397 whole entry, looked up): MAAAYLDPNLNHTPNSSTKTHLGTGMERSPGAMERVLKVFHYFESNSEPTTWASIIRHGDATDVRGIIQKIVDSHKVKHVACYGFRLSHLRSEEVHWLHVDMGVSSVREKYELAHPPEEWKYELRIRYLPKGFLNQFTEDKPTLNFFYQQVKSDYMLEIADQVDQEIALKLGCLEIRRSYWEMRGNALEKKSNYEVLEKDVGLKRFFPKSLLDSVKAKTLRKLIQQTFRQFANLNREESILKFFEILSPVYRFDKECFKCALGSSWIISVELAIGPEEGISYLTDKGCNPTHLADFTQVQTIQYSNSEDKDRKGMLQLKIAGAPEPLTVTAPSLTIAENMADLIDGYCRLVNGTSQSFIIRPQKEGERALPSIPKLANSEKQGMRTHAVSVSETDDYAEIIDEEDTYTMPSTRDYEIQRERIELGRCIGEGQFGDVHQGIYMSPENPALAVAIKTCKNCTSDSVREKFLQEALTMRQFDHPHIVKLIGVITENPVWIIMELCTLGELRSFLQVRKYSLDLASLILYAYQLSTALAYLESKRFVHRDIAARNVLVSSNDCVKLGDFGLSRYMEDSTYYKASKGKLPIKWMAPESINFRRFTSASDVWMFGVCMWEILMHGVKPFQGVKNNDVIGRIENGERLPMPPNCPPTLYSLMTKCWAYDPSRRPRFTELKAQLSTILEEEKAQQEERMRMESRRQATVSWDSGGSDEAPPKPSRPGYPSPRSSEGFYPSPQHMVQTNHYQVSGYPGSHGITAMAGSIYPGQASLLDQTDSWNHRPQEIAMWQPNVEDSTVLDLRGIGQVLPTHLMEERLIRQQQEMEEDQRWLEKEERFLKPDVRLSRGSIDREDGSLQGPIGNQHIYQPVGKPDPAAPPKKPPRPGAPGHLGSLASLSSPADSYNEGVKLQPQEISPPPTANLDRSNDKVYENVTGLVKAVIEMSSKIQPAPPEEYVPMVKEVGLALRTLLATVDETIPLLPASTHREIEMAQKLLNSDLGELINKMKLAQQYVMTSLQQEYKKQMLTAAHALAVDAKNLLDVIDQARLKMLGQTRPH

Take `[N-]=[N+]=NCc1ccccc1[C@@H]1OC(c2ccc(OCCCO)cc2)=N[C@]1(Cc1ccccc1)C(=O)O`: the composite z-score in test [1] came to 1.25; in test [2], 0.445; in [3] it was 1.4; in test [4], 0.635; in test [5] it was 0.592; in [6], 0.0221. In addition, the composite z-score was -0.548 in test [8]; 0.536 in test [9]; -0.198 in test [11]; 0.728 in test [16]; -0.016 in test [17]; 0.497 in test [18]. Besides, the composite z-score in [19] is 0.786; in test [20], -0.934. The z-score in test [7] is 1.36; in test [10], -1.44 (inactive); in test [12] it was -0.354 (inactive); in test [13] it was -0.608 (inactive); in test [14] it was 1.19 (inactive); in test [15] it was -0.707 (inactive).

Consider `COc1ccc([Si](C)(C)[C@@H]2[C@@H](CCO)O[C@]3(C(=O)N(Cc4cccc(N(C=O)c5ccccc5)c4)c4ccccc43)[C@H]2C)cc1`, for which the composite z-score in test [1] is 1.25; in test [2], 1.04; in [3] it was 0.228; in [4] it was 0.508; in test [5], 1.18; in [6], 0.598. Besides, the composite z-score is 0.127 in test [8]; 0.893 in test [9]; -0.0398 in test [11]; 0.156 in test [16]; 0.0543 in [17]; 0.0905 in [18]. The composite z-score in [19] is -0.004; in test [20] it was 0.98. In addition, the z-score in test [7] is -0.0337; in test [10], 0.505 (inactive); in [12], -7.17 (inactive); in [13], 0.465 (inactive); in test [14], 7.39 (inactive); in test [15] it was -0.671 (inactive).

With `O=C(CS)NCCCCCNC(=O)[C@H]1C[C@H]2C(=O)N[C@@H](Cc3ccccc3)C(=O)N2[C@H]1c1cccc(OCCO)c1`, the composite z-score in test [1] was found to be 2.51; in test [2], 1.16; in test [3] it was 0.181; in test [4], 0.748; in test [5], 1.37; in [6], 1.77. In addition, the composite z-score in test [8] was 1.45; in [9], 0.788; in test [11] it was 0.306; in test [16] it was -0.304; in [17], 0.0439; in test [18] it was 0.88. For the same compound, the composite z-score turned out to be 0.822 in [19] and 1.83 in test [20]. Also, the z-score in [7] is 1.17; in test [10], -2.3 (inactive); in [12] it was -0.178 (inactive); in test [13] it was -0.388 (inactive); in test [14], 0.696 (inactive); in test [15], -0.0595 (inactive).

`CCOC(=O)C[C@H]1[C@H](OC(=O)c2ccc(C(=O)c3ccccc3)cc2)[C@@H](NC(=O)c2ccc3ccccc3n2)c2cc(OCCCO)ccc2N1C(=O)c1ccc2ccccc2n1`: the composite z-score is -0.0631 in test [1]; 1.06 in test [2]; -0.0481 in test [3]; 0.887 in test [4]; 0.37 in [5]; 0.146 in test [6]. Further, the composite z-score came out at 0.105 in [8]; 0.515 in [9]; 0.211 in test [11]; 0.47 in [16]; 0.0778 in test [17]; 0.323 in [18]. Moreover, the composite z-score is 0.134 in test [19] and -0.0692 in test [20]. In addition, the z-score in test [7] is 1.5; in test [10] it was -0.857 (inactive); in test [12], 0.0729 (inactive); in [13], -0.754 (inactive); in [14], 2.05 (inactive); in test [15] it was -1.22 (inactive).

`NC(=O)NCC#Cc1ccc2c(c1)[C@]1(C(=O)N2)[C@H](C(=O)NC[C@H](O)c2ccccc2)[C@H]2C(=O)O[C@H](c3ccccc3)[C@H](c3ccccc3)N2[C@@H]1c1ccccc1OCCO`: the composite z-score was 0.441 in test [1]; 1.18 in [2]; 0.32 in test [3]; 0.946 in test [4]; 1.05 in test [5]; 0.54 in test [6]. Besides, the composite z-score was 0.28 in [8]; 0.25 in [9]; -0.0335 in test [11]; -0.0692 in test [16]; 0.0471 in test [17]; -1.05 in test [18]. For the same compound, the values for the composite z-score in test [19] and in [20] were 0.92 and 1.82, respectively. Also, the z-score was -1.17 in [7]; 0.649 (inactive) in test [10]; -4.25 (inactive) in [12]; -1.09 (inactive) in test [13]; -0.0246 (inactive) in [14]; -0.304 (inactive) in test [15].
